For assay [1], the target named is Solute carrier family 12 member 5 (Homo sapiens) (UniProt Q9H2X9). The experiment in a line: retest of KCC2 transport modulators without sodium – cell-based, HEK293 KCC2, thallium flux, secondary assay, confirmation (AID 1713;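 active = thallium flux slope above the same plate's solvent-only control mean plus 3 SD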). Conditions: FluoZin2 fluorescence, at 10 µM, hits give high values.
A short description of a further assay: PubChem AID 1714.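 Also: raw slope of fluorescence over initial fluorescence between 10 and 20 s after thallium.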 The note with it: HEK293-KCC2 + bumetanide/ouabain, thallium flux FluoZin2; at 10 µM; hits give high values.
In assay [2] the target is Solute carrier family 12 member 5 (Homo sapiens) (UniProt Q9H2X9). The assay can be described thus: retest of KCC2 transport modulation, ouabain-free – cell-based, HEK293 KCC2, thallium flux, FluoZin2, secondary assay 2, confirmation (AID 1715;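 active = thallium flux slope more than 3 SD above or below the plate's solvent-only control mean, mostly below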;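 also: raw slope with 0.1% DMSO as baseline and bumetanide as block control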). Conditions: HEK293-KCC2, thallium flux FluoZin2 fluorescence; at 10 µM; actives lie on both sides; F/F0 rise rate, 10–20 s post-thallium.

Assay [3] in a line: compound effects on native HEK Tl+ uptake – HEK cells, counterscreen 1, counter-screen for KCC2 modulator project, confirmation (AID 1716;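 active = thallium flux rate significantly above the same plate's solvent-only control wells, beyond their mean plus 3 SD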). Conditions: HEK293 parental cells, thallium flux FluoZin2, ouabain; at 10 µM; baseline-ratio fluorescence slope, 10–20 s after thallium. On the technique in general: The purpose of a counterscreen is to sort out artefacts and off-target activity.

The nature of assay [4]: native HEK Tl+ uptake effects, second counter-screen – HEK cells, counterscreen 2, counter-screen for KCC2 modulator project, confirmation (AID 1718;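 active = thallium flux slope above the same plate's solvent-control mean plus 3 SD in both duplicate wells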;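 also: run without ouabain in cells lacking the KCC2 cotransporter; slope of fluorescence scaled to its starting value between 10 and 20 s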). The note with it: HEK293 parental, thallium flux FluoZin-2 fluorescence slope; at 10 µM.
For assay [5], the target named is Solute carrier family 12 member 5 (Homo sapiens) (UniProt Q9H2X9). The assay can be described thus: modulation of KCC2 thallium flux in HEK cells – cell-based, ouabain, retest, confirmation (AID 1717;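 active = thallium flux slope beyond 3 SD from same-plate DMSO control mean in most replicates, usually higher, sometimes lower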;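 also: slope of initial-normalized fluorescence between seconds 10 and 20 after thallium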). The note with it: HEK293-KCC2, thallium flux FluoZin2 fluorescence, at 10 µM, bidirectional: low = inhibitor, high = activator.

This is one part of the list. Records with an inconclusive call do not appear. Values without a mark were called inactive. The source made the active and inactive calls.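 The calls were made as follows, unless noted: active = thallium entry rate above the same plate's blocked-transporter control wells by more than 3 SD; inconclusive = the two repeat wells disagree; inactive = the rest.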

Solute carrier family 12 member 5 (Homo sapiens), sequence (Q9H2X9 whole entry, looked up): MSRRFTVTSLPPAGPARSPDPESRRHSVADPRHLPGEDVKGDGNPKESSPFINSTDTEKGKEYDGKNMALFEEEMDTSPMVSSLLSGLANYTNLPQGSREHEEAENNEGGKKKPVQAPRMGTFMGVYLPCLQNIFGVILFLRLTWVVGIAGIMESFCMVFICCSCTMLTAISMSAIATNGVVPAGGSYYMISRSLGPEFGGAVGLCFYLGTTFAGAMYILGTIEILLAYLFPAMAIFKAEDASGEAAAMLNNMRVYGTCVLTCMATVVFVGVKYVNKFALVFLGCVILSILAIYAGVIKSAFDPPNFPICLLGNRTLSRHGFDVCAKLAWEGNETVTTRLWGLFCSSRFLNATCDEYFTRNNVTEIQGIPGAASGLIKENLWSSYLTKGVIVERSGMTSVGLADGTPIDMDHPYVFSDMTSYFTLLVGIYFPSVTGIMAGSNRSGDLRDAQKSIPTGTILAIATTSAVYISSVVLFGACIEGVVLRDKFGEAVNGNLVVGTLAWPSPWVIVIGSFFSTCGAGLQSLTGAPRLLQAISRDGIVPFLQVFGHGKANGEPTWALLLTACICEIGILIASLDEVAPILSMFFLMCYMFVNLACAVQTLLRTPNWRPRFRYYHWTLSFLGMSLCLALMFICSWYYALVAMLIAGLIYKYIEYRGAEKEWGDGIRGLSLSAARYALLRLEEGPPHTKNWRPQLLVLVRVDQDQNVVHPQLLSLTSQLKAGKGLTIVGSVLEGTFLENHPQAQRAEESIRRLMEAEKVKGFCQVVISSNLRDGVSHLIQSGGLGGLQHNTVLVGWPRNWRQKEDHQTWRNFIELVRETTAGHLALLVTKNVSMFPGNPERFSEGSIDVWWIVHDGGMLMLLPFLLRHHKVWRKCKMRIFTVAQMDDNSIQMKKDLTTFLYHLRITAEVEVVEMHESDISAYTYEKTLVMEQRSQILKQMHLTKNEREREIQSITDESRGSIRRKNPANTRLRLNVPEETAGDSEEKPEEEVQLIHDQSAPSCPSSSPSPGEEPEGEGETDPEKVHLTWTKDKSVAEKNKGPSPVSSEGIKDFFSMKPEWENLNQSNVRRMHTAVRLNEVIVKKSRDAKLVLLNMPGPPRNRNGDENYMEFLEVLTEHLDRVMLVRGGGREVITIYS

Regarding `O=C(Cn1c(-c2ccc(Cl)cc2)noc1=O)N1CCN(c2ccccc2F)CC1`, the normalised thallium flux (F/F0 slope) in assay [1] was 0.00839. For the same compound, the normalized thallium flux was 0.00664 in “PubChem AID 1714” and 0.0245 (active) in assay [2]. The thallium flux rate (normalised fluorescence) in assay [3] is 0.00698. Also, the thallium flux slope in assay [4] is 0.00981.

`O=C(CSCc1ccccc1)N1CCc2ccccc21`: the normalised thallium flux (F/F0 slope) in assay [1] is 0.00671. Also, the normalized thallium flux in “PubChem AID 1714” is 0.00485; in assay [2], 0.027. Besides, the thallium flux rate (normalised fluorescence) in assay [3] was 0.0071. In assay [5], the raw Tl+ flux slope (below DMSO = inhibition, above = activation) was 0.0219 (active). Also, the thallium flux slope in assay [4] is 0.00997.

Consider `c1ccc2c(C[n+]3csc4ccccc43)cccc2c1`, for which the normalised thallium flux (F/F0 slope) in assay [1] is 0.0079. The normalized thallium flux was 0.0261 (active) in “PubChem AID 1714” and 0.0399 (active) in assay [2]. The thallium flux rate (normalised fluorescence) in assay [3] is 0.0169 (active). Further, in assay [5], the raw Tl+ flux slope (below DMSO = inhibition, above = activation) is 0.0315 (active). In assay [4], the thallium flux slope is 0.0219 (active).

For `Cc1ccc(C)c(NC(=S)NNC(=O)c2csc(C)c2)c1`, the normalised thallium flux (F/F0 slope) in assay [1] is 0.0109. The normalized thallium flux is 0.013 (active) in the assay “PubChem AID 1714” and 0.034 in assay [2]. Further, the thallium flux rate (normalised fluorescence) in assay [3] was 0.0173 (active). The raw Tl+ flux slope (below DMSO = inhibition, above = activation) in assay [5] was 0.0256 (active). Besides, the thallium flux slope in assay [4] is 0.012.

Turning to `O=[N+]([O-])c1ccccc1/C=N/n1c(COc2ccccc2)n[nH]c1=S`, the normalised thallium flux (F/F0 slope) in assay [1] was 0.00593. Besides, the figures for the normalized thallium flux (in the assay “PubChem AID 1714”; in assay [2]) were 0.0786 (active) and 0.0297, respectively. For the same compound, in assay [3], the thallium flux rate (normalised fluorescence) is 0.0168 (active). The thallium flux slope in assay [4] was 0.0116 (active).

Take `Cc1nc(SCc2ccc(F)cc2)c([N+](=O)[O-])[nH]1`: the normalised thallium flux (F/F0 slope) in assay [1] is 0.00918. The normalized thallium flux in “PubChem AID 1714” is 0.00631; in assay [2], 0.0237 (active). Also, the thallium flux rate (normalised fluorescence) in assay [3] is 0.00609. Further, the raw Tl+ flux slope (below DMSO = inhibition, above = activation) in assay [5] was 0.0255 (active). Besides, the thallium flux slope in assay [4] was 0.00995.

As to `COc1ccc(C(=O)NC(=S)NNC(=O)c2c(-c3ccccc3)noc2C)cc1`, in assay [1], the normalised thallium flux (F/F0 slope) is 0.00558. The normalized thallium flux is 0.0445 (active) in the assay “PubChem AID 1714” and 0.0501 (active) in assay [2]. In addition, the thallium flux rate (normalised fluorescence) in assay [3] is 0.0354 (active). Further, the raw Tl+ flux slope (below DMSO = inhibition, above = activation) in assay [5] was 0.0401 (active). Moreover, in assay [4], the thallium flux slope is 0.0396 (active).

`CCC(C)Cn1c(O)cc2nn(-c3nc4ccccc4s3)c(=O)c-2c1C` (centres undefined): the normalised thallium flux (F/F0 slope) in assay [1] was 0.00617. Further, the values for the normalized thallium flux (in “PubChem AID 1714”; in assay [2]) were 0.0393 (active) and 0.0456 (active), respectively. In addition, the thallium flux rate (normalised fluorescence) in assay [3] is 0.0308 (active). For the same compound, the raw Tl+ flux slope (below DMSO = inhibition, above = activation) in assay [5] was 0.0409 (active). Further, the thallium flux slope in assay [4] was 0.0328 (active).

In the case of `COC(=O)c1sccc1NC(=O)c1cc(OC)c(OC)c(OC)c1`, the normalised thallium flux (F/F0 slope) in assay [1] was 0.00806. The normalized thallium flux in “PubChem AID 1714” was 0.00564; in assay [2], 0.029. Moreover, the thallium flux rate (normalised fluorescence) in assay [3] was 0.00681. Further, the raw Tl+ flux slope (below DMSO = inhibition, above = activation) in assay [5] was 0.0198. Further, in assay [4], the thallium flux slope is 0.00953.

Take `O=C(N/N=C/c1coc2ccccc2c1=O)c1cc2ccccc2o1`: the normalised thallium flux (F/F0 slope) in assay [1] was 0.0123. Moreover, the normalized thallium flux in the assay “PubChem AID 1714” is 0.0194 (active); in assay [2], 0.0374. For the same compound, in assay [3], the thallium flux rate (normalised fluorescence) was 0.0141 (active). In addition, the raw Tl+ flux slope (below DMSO = inhibition, above = activation) in assay [5] was 0.0271 (active). The thallium flux slope in assay [4] is 0.0106.

Consider `O=C(NC(=S)N1CCc2ccccc21)c1ccco1`, for which, in assay [1], the normalised thallium flux (F/F0 slope) is 0.00899 (active). Moreover, the normalized thallium flux was 0.0451 (active) in the assay “PubChem AID 1714” and 0.0395 (active) in assay [2]. The thallium flux rate (normalised fluorescence) in assay [3] is 0.0311 (active). Moreover, the raw Tl+ flux slope (below DMSO = inhibition, above = activation) in assay [5] is 0.0407 (active). In assay [4], the thallium flux slope is 0.0243 (active).

The record behind these values is PubChem BioAssay.
